# D1 potentiator: Potentiators of Human D1 Dopamine Receptor: qHTS | HEK293 TREx D1 cells, calcium flux, dopamine EC20 potentiation | 0.036% of 360,000 active | AID 504651, 2011 | D(1A) dopamine receptor (Homo sapiens), P21728 | potentiation, % at 10 µM; in the data active = potentiation above about 30%; note: 0% is about no effect
# D1 antag: Antagonist of Human D 1 Dopamine Receptor: qHTS | D(1A) dopamine receptor (Homo sapiens), P21728 | HEK293 TREx D1 cells, calcium flux, dopamine EC80; hits give low values | activity change, negative = inhibition, % at 10 µM | 3.2% of 360,000 active; in the data active = activity change below about -30%; note: % is set by controls: 0 for no effect and ±100 for the full control effect
#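 HEK293 T-REx cells expressing inducible, force-coupled D1 receptor; no-wash Ca dye, 30–90 min RT. Cmpd → 180 s read at 1 Hz → EC80 DA → 180 s read.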
# Chronic BCR inh: qHTS Assay to Find Inhibitors of Chronic Active B-Cell Receptor Signaling | ABC-DLBCL IkBa-CBG/CBR reporter, luminescence ratio, 4 h | Potency, µM (doses to about 46.1 µM), for the others: at the highest dose activity change, negative = inhibition, usual class: inhibitors | 0.05% of 340,000 active | AID 493014, 2011; active = well fitted inhibition curve with a large enough effect in the signal ratio, with a control signal flat, not every such curve was filed as active; inconclusive = small, poorly fitted or top-dose-only effect, or effect the other way, or a change in a side signal; the % refers to the signal ratio;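 note: potency is the fitted concentration of half-maximal effect; plate controls were basal doxycycline-induced cells for no effect and cells given 10 µM MG132 for full effect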
#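 TMD8 human ABC-DLBCL cells with doxycycline-inducible IκBα–green luciferase fusion and unfused red luciferase, in 0.5% FBS medium; compounds up to 46 uM, 4 h at 37C. Green/red luminescence ratio, filter-overlap corrected, fitted to concentration-response curves.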
# D3 ag: qHTS of D3 Dopamine Receptor Agonist: qHTS. D3R DiscoveRx beta-arrestin cells, luminescence, 90 min. max activation, %. 0.58% of 410,000 active; in the data active = max activation above about 30%; note: 0% is about no effect
# Target sequence (P35462 whole entry, looked up): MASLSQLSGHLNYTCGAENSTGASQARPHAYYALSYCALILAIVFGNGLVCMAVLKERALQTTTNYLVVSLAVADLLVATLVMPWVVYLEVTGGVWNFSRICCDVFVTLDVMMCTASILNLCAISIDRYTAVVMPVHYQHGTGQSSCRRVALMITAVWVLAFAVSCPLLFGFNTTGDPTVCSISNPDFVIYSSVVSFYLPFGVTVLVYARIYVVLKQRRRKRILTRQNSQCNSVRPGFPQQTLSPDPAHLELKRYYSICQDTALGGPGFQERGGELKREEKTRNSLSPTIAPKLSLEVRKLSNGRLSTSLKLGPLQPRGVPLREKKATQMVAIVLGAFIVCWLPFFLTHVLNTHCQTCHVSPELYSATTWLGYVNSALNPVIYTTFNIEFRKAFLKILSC
#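 Agonist-mode cell screen: cells plated at 1500/well and incubated overnight at 37 °C, then exposed to library compounds for 90 min at 37 °C. Detection reagent was added for 30–60 min at room temperature, and luminescence was read.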
# D3 antag: qHTS of D3 Dopamine Receptor Antagonist: qHTS | D3R cells, DiscoveRx beta-arrestin luminescence, antagonist mode; hits give low values | max response, negative = inhibition, % | 2.5% of 360,000 active | AID 652054, 2013; in the data active = max response below about -50%; inconclusive = no clear call, values can overlap the other calls; note: % is set by controls: 0 for no effect and ±100 for the full control effect
#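 Cells expressing the human receptor were seeded at 1500 cells/well, incubated overnight at 37 degrees C in 5% CO2, then exposed to library compounds with dopamine controls for 90 minutes at 37 degrees C before luminescent detection.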
# D1 agonist: Allosteric Agonists of the Human D1 Dopamine Receptor: qHTS | HEK293 T-REx D1 cells, calcium flux, agonist mode | activation, % at 2 µM | 1% of 360,000 active | AID 504660, 2011; in the data active = activation above about 30%; note: 0% is about no effect
#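 Tetracycline-induced HEK293 TREx D1 cells, force-coupled to calcium signalling, were dye-loaded with a no-wash calcium kit. Compound was pin-added after a 10 s baseline. Fluorescence was read kinetically at 1 cycle/s for 180 s, with calcium rises flagged as agonism.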
# Starred values were filed as active, the others as inactive; ? = inconclusive; . = no result shown. In the library only some 6% were active in any assay of this set; here they are far more common.
SMILES,D1 potentiator,D1 antag,Chronic BCR inh,D3 ag,D3 antag,D1 agonist
C[C@@]12CCC[C@H]1[C@@H]1CC[C@H]3C[C@@H](O)CC[C@]3(C)[C@H]1CC2,.,.,.,3,.,.
C[C@H]1O[C@H](O[C@H]2[C@H](O)[C@@H](O)[C@@H](O[C@H]3[C@H](O)[C@@H](O)[C@H](O)O[C@@H]3CO)O[C@@H]2CO)[C@H](O)[C@@H](O)[C@@H]1N[C@H]1C=C(CO)[C@@H](O)[C@H](O)[C@H]1O,.,.,.,0,.,.
CCCOC(=O)C1[C@H]2C(=O)N(C(C)c3ccc(OC)cc3)C[C@]23C=C[C@H]1O3 (stereo partly specified),-1,4,1%,4,17,1
N#Cc1nc(Cc2ccccc2)oc1NCc1ccccc1Cl,-5,-37*,?,-6,?,9
Cc1ccc(S(=O)(=O)Nc2ccccc2-c2ccccc2NS(=O)(=O)c2ccc(C)cc2)cc1,-5,-2,?,7,21,2
CN1CCC(=C(c2ccccc2)c2ccc(Br)cc2)CC1,.,.,.,-26,-99*,.
O=c1[nH]c2ccccc2n1CCCN1CCN(C(c2ccccc2)c2ccccc2)CC1,-6,-44*,2%,-18,.,0
O=C(c1ccc(F)cc1)C1CCN(C(=O)Nc2ccc(F)cc2)CC1,-10,-30*,-14%,-5,15,6
CCN(Cc1ccccc1)C(=O)c1cc2c(s1)-c1c(C)cccc1OC2,0,10,.,-21,.,10
Nc1ccn(CCCN2CCN(C(=O)C3CC3)CC2)c(=O)n1,.,.,.,6,11,.
COc1ccc(OCCCn2c(=O)oc3ccc(C)cc32)cc1,2,-32*,.,4,.,73*
O=C(NCc1ccco1)C1CCCN(c2nnc(-n3cccc3)s2)C1 (stereo unspecified),-1,-39*,-2%,3,-9,2
CN(Cc1ccccc1)S(=O)(=O)c1ccc(F)c(C(=O)Nc2cc(Cl)cc(Cl)c2)c1,5,13,22%,-4,.,-3
CCOc1cccc(=O)c2c(C)n(CC(=O)c3ccccc3)c(C)c12,0,14,24%,-1,-9,6
O=C(CN1CCN(c2ccc(O)cc2)CC1)Nc1ccc2c(c1)OCCO2,-10,2,-2%,30*,4,1
O=C(Nc1ccc(Cl)c(Cl)c1)Nc1ccccc1O,-4,-37*,?,3,18,21
COCCN1C[C@@H](CO)O[C@@H](n2cnc3c(N(C)C)ncnc32)C1,.,.,.,-11,0,.
COc1ccccc1/C=C/CN1CCC(Oc2ccc(C(=O)N3CCCCC3)cc2)CC1,1,-9,-24%,-50,-105*,6
Cc1ccc(-c2nn3c(=O)cc(CN4CCN(C(=O)c5ccc(C(C)(C)C)cc5)CC4)nc3s2)cc1,5,-5,.,2,.,0
CC(C)NC(=O)c1ccc(CN2CCC(Cc3ccccc3)CC2)cc1,-8,29,3%,-24,-80*,6
CC1CCC(NC(=O)c2ccc3c(c2)N(Cc2cccc(Cl)c2)C(=O)c2ccccc2S3=O)CC1 (stereo unspecified),1,9,?,-9,.,1
CC(C)N1CCc2c(sc(NC(=O)c3ccc(S(=O)(=O)N(C)C4CCCCC4)cc3)c2C(N)=O)C1,-1,-15,?,-17,.,66*
CCOC(=O)C1=C(CN2CCN(c3ccc(OC)cc3)CC2)NC(=O)NC1c1ccc(OC)cc1 (stereo unspecified),2,11,.,-13,.,3
CCC1(c2ccccc2)NC(=O)N(CC(=O)NNC(=O)CCN2CCN(c3ccccc3)CC2)C1=O (stereo unspecified),-3,15,0%,-11,-56*,2
CCOc1ccc(CCNCc2c(C(=O)O)c(C)n(Cc3ccccc3F)c2C)cc1,1,-15,.,-3,.,-2
SMILES,D1 potentiator,D1 antag,Chronic BCR inh,D3 ag,D3 antag,D1 agonist
Cc1ccccc1-c1cc2nc(Nc3ccc(F)cc3)n(C)c(=O)c2s1,.,.,.,10,16,.
COc1cccc2sc(Nc3nnc(-c4ccc(F)cc4)o3)nc12,1,0,?,10,21,1
COC(=O)C1=NN(C(=O)c2ccc(Cl)cc2)C(O)(c2ccccc2)C1 (stereo unspecified),-4,3,?,-25,?,30*
CCCCCc1c(CC)ncn1CCc1ccccc1OC,.,.,.,-13,-19,.
CCNS(=O)(=O)c1ccc(NC(=O)Cn2nc(C(F)(F)F)cc2C)cc1,-2,-39*,2%,-2,-13,7
O=C(COC(=O)c1cccnc1Nc1ccccc1F)NCCN1C(=O)CSC1=O,-4,5,?,-2,-57*,1
O=C(CSc1nc(=O)[nH]c2c1CCCC2)NCc1ccccc1Cl,0,.,-1%,3,.,15
CC(=O)N1CCc2c(sc3c2c(=O)n(CCc2ccccc2)c(=O)n3CC(=O)Nc2ccc(C)c(F)c2)C1,2,7,.,-9,.,3
COc1ccc(-c2cc(C(=O)NCc3ccc(C(F)(F)F)cc3)[nH]n2)c(C)c1,.,.,.,-8,-7,.
CSc1nnc(NC(=O)c2nc(S(=O)(=O)Cc3cccc(C)c3)ncc2Cl)s1,-2,2,?,-2,-54*,1
Cc1cc(C(=O)N2CCCC(Nc3ccccc3)C2)c2ccc(F)cc2n1 (stereo unspecified),-23,-33*,1%,-1,9,1
Clc1ccc(OCCOCCN2CCCCC2)c(Br)c1,-11,-45*,?,-2,46,20
CCCCn1c2nc3ccccc3nc2c2c(=O)n(CCC(C)C)cnc21,-3,-42*,1%,2,4,3
C=CC[N+]1([C@H]2C[C@H]3[C@@H]4CC[C@H]5C[C@H](O)[C@@H](N6CCOCC6)C[C@]5(C)[C@H]4CC[C@]3(C)[C@H]2OC(C)=O)CCCC1,.,.,.,-9,.,.
N#Cc1c(NC(=O)CSc2ncn[nH]2)sc2c1CCCC2,-9,-2,23µM*,1,-2,5
COc1cc(-c2nnc(-c3ccc(N4CCOCC4)cc3)o2)cc(OC)c1OC,1,-20,-5%,38*,24,2
CC(Sc1nnc(-c2ccco2)n1C)C(=O)N1C(C)CCCC1C (stereo unspecified),-4,-41*,2%,4,16,5
N#CC1C(=O)NC(=O)C(C#N)C12CCCC2 (stereo unspecified),.,.,.,6,17,.
CN(C)CCNc1ncnc2c1ncn2[C@H]1CN(Cc2cccnc2)C[C@@H](CO)O1,.,.,.,7,15,.
Cc1nc(-c2cccnc2)sc1C(=O)Nc1ccc(C(F)(F)F)cc1,-3,-33*,-3%,-3,9,2
Cc1ccc(C)c(NC(=O)C(Cc2ccccc2)n2cccc2)c1 (stereo unspecified),-5,-23,.,-2,.,19

# Assay outcomes: PubChem, National Center for Advancing Translational Sciences (NCATS)
